# ± gives the uncertainty stated by the source.
# System: Candidatus Liberibacter solanacearum in potato hairy roots
# Assay: relative CLso titer (% of untreated control); higher = less inhibition of bacterial titer
# Settings: 10 µM; 72 h
# Protocol: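 Primary screen of ~220 Spectrum collection (MicroSource) compounds at 10 µM (0.1% DMSO) on Candidatus Liberibacter solanacearum-infected potato hairy roots in multi-well plates (Gamborg B-5 medium, vacuum infiltrated, 21 °C, dark, 72 h). CLso titer was measured by qPCR of 16S rDNA normalised to potato RPL2 (2^-ddCq), pairwise-standardised against untreated controls, averaged over two biological replicates and expressed as % of untreated.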
row,Compound,relative CLso titer
1,CC1(C)OC(=O)NC1=O,65.8 ± 3.9%
2,CNCCCN1c2ccccc2CCc2ccccc21,144 ± 1.5%
3,CN(C)CC[C@@H](c1ccc(Cl)cc1)c1ccccn1,48.1 ± 3.8%
4,O=C(O)c1cc(-c2ccc(F)cc2F)ccc1O,115 ± 58%
5,CCCOc1cc(N)ccc1C(=O)OCCN(CC)CC,102 ± 10%
6,O=C(Oc1ccccc1C(=O)O)c1ccccc1O,124 ± 42%
7,CN(C)CCOC(=O)C(c1ccccc1)C1(O)CCCC1 (centres undefined),23.4 ± 4.1%
8,C[N+](C)(C)CCOC(N)=O,41.99 ± 0.24%
9,CC(=O)Nc1nnc(S(N)(=O)=O)s1,74.1 ± 19%
10,COc1ccc(C(=O)c2ccccc2O)c(O)c1,86.9 ± 3.5%
11,CO/N=C(\C(=O)N[C@@H]1C(=O)N2C(C(=O)O)=C(COC(N)=O)CS[C@H]12)c1ccco1,149 ± 29%
12,N=C(N)NC(=O)c1nc(Cl)c(N)nc1N,54.7 ± 1.4%
13,Nc1ccc(C(=O)O)c(O)c1,73 ± 16%
14,CCC[C@@H]1C[C@@H](C(=O)N[C@@H]([C@H]2O[C@H](SC)[C@H](O)[C@@H](O)[C@H]2O)[C@H](C)Cl)N(C)C1,80.1 ± 32%
15,CN(C)CCC=C1c2ccccc2COc2ccccc21,88.8 ± 1.1%
16,Nc1ccc(S(=O)(=O)c2ccc(N)cc2)cc1,94.3 ± 19%
17,C[C@H]1O[C@H](O[C@H]2[C@H](O)[C@@H](O)[C@@H](O[C@H]3[C@H](O)[C@@H](O)C(O)O[C@@H]3CO)O[C@@H]2CO)[C@H](O)[C@@H](O)[C@@H]1N[C@H]1C=C(CO)[C@@H](O)[C@H](O)[C@H]1O (some centres undefined),135 ± 70%
18,Cc1cc(-c2ccccc2)nnc1NCCN1CCOCC1,86.8 ± 63%
19,Nc1cccc2c1CN(C1CCC(=O)NC1=O)C2=O (centres undefined),143 ± 43%
